Compound activity from PubChem.
Most compounds without a hit are left out; they make up all but 1.4% or so of the library.
NFkB transloc pot: enhances IL-1B driven NFkB nuclear translocation. HUVEC IL-1B NFkB p65 nuclear translocation imaging. activation, % at 2 µM. hit rate 0.3% among 94,000. AID 819;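 active means activation above 40%, about the mean plus 3 SD, also judged a hit on visual image review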;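 further: percent activation is computed from the nuclear over cytoplasmic p65 intensity ratio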
Pyk2 oligo antag: antagonists of human Pyk2 oligomerization | hit rate 0.83% among 99,000 | Q293 cells, Pyk2 FERM NanoBiT luminescence; stronger effect = lower value | Q14289 | z-score (the deposit names both 25 µM and 10 µM);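 active means Z-score of -3 or lower, scaled per plate to the spread of control and sample wells; inactive means z-score above -3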;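 further: negative z-score means lost luminescence so less FERM oligomerization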
Target sequence (Q14289 whole entry, looked up): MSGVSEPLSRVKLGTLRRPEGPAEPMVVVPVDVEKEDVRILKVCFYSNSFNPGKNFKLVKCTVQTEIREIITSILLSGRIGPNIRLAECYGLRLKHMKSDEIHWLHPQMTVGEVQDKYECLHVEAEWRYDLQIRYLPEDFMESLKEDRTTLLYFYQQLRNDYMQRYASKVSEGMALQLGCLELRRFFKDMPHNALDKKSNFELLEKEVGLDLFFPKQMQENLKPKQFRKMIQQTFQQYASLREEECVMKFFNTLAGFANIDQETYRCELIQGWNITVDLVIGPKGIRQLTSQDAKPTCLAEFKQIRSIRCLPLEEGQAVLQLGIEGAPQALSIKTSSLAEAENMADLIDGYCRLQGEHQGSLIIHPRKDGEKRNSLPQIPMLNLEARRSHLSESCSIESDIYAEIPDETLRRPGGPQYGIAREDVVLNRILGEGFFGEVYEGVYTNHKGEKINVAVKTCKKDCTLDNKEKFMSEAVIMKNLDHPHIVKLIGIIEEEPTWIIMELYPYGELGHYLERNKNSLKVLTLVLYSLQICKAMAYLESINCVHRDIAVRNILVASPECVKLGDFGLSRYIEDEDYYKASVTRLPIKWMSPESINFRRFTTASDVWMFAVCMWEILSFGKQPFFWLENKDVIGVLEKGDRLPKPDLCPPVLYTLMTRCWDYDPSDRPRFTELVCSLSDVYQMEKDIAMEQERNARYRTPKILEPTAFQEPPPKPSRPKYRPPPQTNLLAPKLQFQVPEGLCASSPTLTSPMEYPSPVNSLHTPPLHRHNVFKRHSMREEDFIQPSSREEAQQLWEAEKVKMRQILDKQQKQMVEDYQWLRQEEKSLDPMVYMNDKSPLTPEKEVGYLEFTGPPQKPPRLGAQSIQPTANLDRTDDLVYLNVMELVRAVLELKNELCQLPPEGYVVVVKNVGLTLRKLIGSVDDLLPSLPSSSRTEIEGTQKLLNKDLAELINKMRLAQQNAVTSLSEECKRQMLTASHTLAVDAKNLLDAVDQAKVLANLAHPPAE
Phagocyt inh: blocks phagocytosis by macrophages. hit rate 0.07% among 110,000. inhibition, % at 5 µM. AID 1029. J774A.1 macrophage IgG-bead phagocytosis, imaging;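 active means inhibition above the mean of the plate negative controls plus 5 SD, cut at about 13% in these data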;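 further: phagocytic index as fraction of beads internalized from green versus red external bead signal; plate controls were DMSO negative control for no effect and cytochalasin-D positive control for full effect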
HUVEC tox IL1B: toxic to HUVEC cells under IL-1B stimulation; cell count reduction, % at 2 µM; AID 845; HUVEC cell count loss, Hoechst imaging, IL-1B stimulated; hit rate 0.41% among 94,000;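 active means cell count reduction more than 3 SD above the screen-wide mean, cut at about 70% in these data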;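 further: normalized per plate to untreated control cells as the no-loss baseline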
NFkB transloc inh: blocks IL-1B driven NFkB nuclear translocation in HUVEC cells; HUVEC IL-1B NFkB p65 nuclear translocation imaging; inhibition, % at 2 µM; hit rate 0.43% among 94,000; AID 796;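 active means inhibition above about 30% together with a positive call from visual inspection of the well image, limit read from the data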;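 further: nuclear over cytoplasmic p65 intensity ratio measured by imaging; 0% = IL-1B stimulated DMSO wells and 100% = unstimulated DMSO wells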
Numbers without * were called inactive; [ ] = remark or other dose.

CCOC(=O)c1[nH]c(=O)[nH]c1CSc1ccccn1 was read as NFkB transloc pot 7.3, Pyk2 oligo antag 0.55, Phagocyt inh -1.8, HUVEC tox IL1B 2.9 and NFkB transloc inh -7.3.
CCOc1ccc(Br)cc1/C(C)=N\NC1=NCCN1 was read as NFkB transloc pot 6.2, Pyk2 oligo antag 0.93, Phagocyt inh -0.2, HUVEC tox IL1B 1.7 and NFkB transloc inh -6.2.
For Cc1[nH]n(C(N)=S)c(=O)c1N=Nc1ccc(S(=O)(=O)N2CCCC2)cc1 the results were NFkB transloc pot -3.2, Pyk2 oligo antag -1.43, HUVEC tox IL1B -23.8 and NFkB transloc inh 3.3.
Screening O=C(CSc1nc2ccccc2c(=O)n1-c1ccc(F)cc1)NCc1ccco1 returned NFkB transloc pot 8.0, Pyk2 oligo antag 0.86, Phagocyt inh -2.4, HUVEC tox IL1B -11.5 and NFkB transloc inh -8.0.
CN1CC=C2C(C#N)=C(N)C(C#N)(C#N)[C@H](c3cccc(Cl)c3)C2C1 (stereo partly drawn) was read as NFkB transloc pot -33.8, Pyk2 oligo antag -0.54, Phagocyt inh 0.9, HUVEC tox IL1B -41.7 and NFkB transloc inh 33.8*.
C=CCSc1nc(N)c(C#N)c(-c2ccc(C)cc2)c1C#N was read as NFkB transloc pot 5.0, Pyk2 oligo antag -3.46*, Phagocyt inh -1.3, HUVEC tox IL1B 31.1 and NFkB transloc inh -5.0.
COc1cc(-c2nnc(SCC(=O)c3ccc(C)cc3)o2)cc(OC)c1OC was read as NFkB transloc pot -41.8, Pyk2 oligo antag -0.85, Phagocyt inh -0.6, HUVEC tox IL1B 24.9 and NFkB transloc inh 41.8*.
Screening CCc1nnc(NC(=O)CSc2nnc(-c3cc4ccccc4cc3O)n2CC)s1 returned Pyk2 oligo antag -3.04* and Phagocyt inh -0.9.
For c1ccc(C(c2nnnn2Cc2ccco2)N2CCN(c3nc4ccccc4s3)CC2)cc1 (stereo not drawn) the results were NFkB transloc pot -2.0, Pyk2 oligo antag -1.98, HUVEC tox IL1B 7.9 and NFkB transloc inh 2.0.
CCOC(=O)Cc1csc(NC(=S)NC(=O)c2ccccc2C)n1 was read as NFkB transloc pot -50.0, Pyk2 oligo antag 0.5, HUVEC tox IL1B -30.9 and NFkB transloc inh 50.0*.
For CN(CCC#N)C(=O)Cn1nc(Cc2ccncc2)c2ccccc2c1=O the results were NFkB transloc pot 4.6, Phagocyt inh 2.5, HUVEC tox IL1B -1.6 and NFkB transloc inh -4.6.
Screening CCC(/C=C1\Sc2ccc(OC)cc2N1CCO)=C\c1sc2ccc(OC)cc2[n+]1CCO returned Phagocyt inh active[fluoresces].
Screening Cc1ccc(Nc2nc(N)nc(CN3CCN(c4ccccc4)CC3)n2)cc1Cl returned NFkB transloc pot 10.1, Pyk2 oligo antag -0.59, Phagocyt inh active, HUVEC tox IL1B -8.2 and NFkB transloc inh -10.1.
Screening CCn1c(SCC(=O)Nc2nc(-c3ccccc3)cs2)nnc1-c1ccccc1O returned NFkB transloc pot -1.3, Pyk2 oligo antag -3.13*, Phagocyt inh 0.2, HUVEC tox IL1B -11.6 and NFkB transloc inh 1.3.
Screening COc1ccc(N=Cc2ccc(CNS(=O)(=O)c3ccc(Cl)cc3)o2)cc1 returned NFkB transloc pot -11.7, Pyk2 oligo antag -1.16, HUVEC tox IL1B 11.1 and NFkB transloc inh 11.7.
For NC(=S)N/N=C/c1ccc(-c2cc(Cl)ccc2Cl)o1 the results were NFkB transloc pot 8.0, Pyk2 oligo antag -3.05*, Phagocyt inh -0.3, HUVEC tox IL1B 2.8 and NFkB transloc inh -8.1.
For CCn1c(SCC(=O)N(C(C)C)C(C)C)nnc1-c1cc2ccccc2cc1O the results were NFkB transloc pot 60.0*, Pyk2 oligo antag -0.92, Phagocyt inh -1.9, HUVEC tox IL1B 6.4 and NFkB transloc inh -60.0.
For COc1cc(Cl)c(C)cc1NC(=O)CCCN1C(=O)CCC1=O the results were NFkB transloc pot 16.3, Pyk2 oligo antag 0.48, Phagocyt inh -1.1, HUVEC tox IL1B 7.3 and NFkB transloc inh -16.3.
CCC(=O)/C=C1/Sc2ccc(OC)cc2N1CC was read as NFkB transloc pot 1.1, Pyk2 oligo antag 1.22, HUVEC tox IL1B -16.8 and NFkB transloc inh -1.1.
For CCn1c(CNC(=O)c2ccccc2)nc2ccccc21 the results were NFkB transloc pot 3.5, Pyk2 oligo antag 0.53, HUVEC tox IL1B 2.3 and NFkB transloc inh -3.5.
Cc1cc(C(=O)NCCc2ccccc2)ccc1[N+](=O)[O-] was read as NFkB transloc pot -2.5, Pyk2 oligo antag 1.41, Phagocyt inh -0.3, HUVEC tox IL1B -14.2 and NFkB transloc inh 2.5.
`COc1ccc(N2CCN(Cc3nc(N)nc(Nc4ccc(C)c(Cl)c4)n3)CC2)cc1` gave NFkB transloc pot -9.1, Pyk2 oligo antag -0.37, Phagocyt inh -0.6, HUVEC tox IL1B 9.7 and NFkB transloc inh 9.1.
COc1ccc2c(c1)C1(Nc3ccccc3-c3nc4ccccc4n31)C(=O)N2 (stereo not drawn) was read as NFkB transloc pot -16.0, Pyk2 oligo antag -2.12, Phagocyt inh 0.5, HUVEC tox IL1B 70.9* and NFkB transloc inh 16.0.
`C/C(Cc1ccccc1)=N\NC(=O)c1cccnc1` gave Phagocyt inh -9.8.
Screening COc1cc(/C=N/N(C)c2ccccc2)ccc1O returned NFkB transloc pot -0.9, Pyk2 oligo antag -3.05*, HUVEC tox IL1B 3.2 and NFkB transloc inh 0.9.
Screening COCCn1c(-c2ccc(OC)cc2)cnc1SCC(=O)Nc1cccc2ccccc12 returned NFkB transloc pot 18.5, Pyk2 oligo antag -0.97, Phagocyt inh -1.1, HUVEC tox IL1B -14.4 and NFkB transloc inh -18.5.
O=C(O)c1cc(C(=O)O)c(-c2ccccc2)c(C(=O)O)c1 was read as NFkB transloc pot -6.3, Pyk2 oligo antag 0.73, Phagocyt inh 0.5, HUVEC tox IL1B 6.3 and NFkB transloc inh 6.3.
Screening O=C(O)Cc1coc(-c2ccc(F)cc2)n1 returned NFkB transloc pot 11.2, Pyk2 oligo antag 0.17, Phagocyt inh -0.7, HUVEC tox IL1B -6.9 and NFkB transloc inh -11.2.
`Cc1ccccc1NC(=O)CSc1nc(N)c(C#N)c(-c2cccs2)c1C#N` gave NFkB transloc pot 0.9, Pyk2 oligo antag -3.66*, HUVEC tox IL1B -17.7 and NFkB transloc inh -0.9.
Screening O=c1c2cc(Cl)ccc2[nH]c(=S)n1Cc1ccco1 returned NFkB transloc pot 10.8, Pyk2 oligo antag 0.47, Phagocyt inh 0.4, HUVEC tox IL1B -33.1 and NFkB transloc inh -10.8.
For CCOC(=O)C1=C(c2ccccc2)NC(SCC)=C(C#N)C1c1cccnc1 (stereo not drawn) the results were NFkB transloc pot -28.0, Pyk2 oligo antag -0.86, Phagocyt inh -0.5, HUVEC tox IL1B -17.7 and NFkB transloc inh 28.0.
`CCC(C)c1ccc(Nc2ncccc2C#N)cc1` (stereo not drawn) gave Pyk2 oligo antag 0.55.
Screening CCOC(=O)/C=C(\C)Sc1cc(=O)oc2ccccc12 returned NFkB transloc pot -13.1, Pyk2 oligo antag -1.22, HUVEC tox IL1B 19.4 and NFkB transloc inh 13.1.
CCOc1ccc(/C=C/[N+](=O)[O-])c2ccccc12 was read as NFkB transloc pot -60.6, Pyk2 oligo antag 0.5, HUVEC tox IL1B -54.1 and NFkB transloc inh 60.6*.
For CC1(C)C=C(c2ccc(O)cc2)CC(C)(C)N1 the results were NFkB transloc pot -45.3, Pyk2 oligo antag -0.09, Phagocyt inh -0.7, HUVEC tox IL1B -44.1 and NFkB transloc inh 45.3*.
